Source: PubChem
Lassa entry = qHTS for Inhibitors of binding or entry into cells for Lassa Virus; Lassa virus pseudotyped entry inhibition, cell-based qHTS; Potency, µM (highest dose often 49.2 µM), most hits filed as inhibitors; actives 4.1% (n = 18,000)
MARV entry inh = qHTS for Inhibitors of binding or entry into cells for Marburg Virus | Marburg virus pseudotype entry/binding inhibition, cell-based | Potency, µM (titrated, usually from 49.2 µM), most hits filed as inhibitors | actives 6.5% (n = 18,000) | AID 720532, 2013
Large screens that a line does not name were inactive; ! = repeats disagree. In the library only some 7.1% were active in any assay of this set; here they are far more common. Calls come from the whole dose curve; tested in HEK293 cells.

OCCN1CCN(CC/C=C2/c3ccccc3Sc3ccc(C(F)(F)F)cc32)CC1	Lassa entry 13µM, MARV entry inh 5.6µM
CC(C)c1cc(/C=C(\C#N)C(=O)NCCCc2ccccc2)cc(C(C)C)c1O	Lassa entry 25µM, MARV entry inh inconclusive
CCC[C@H]1CN(c2ccc(Br)cc2)C(=O)[C@H]1CC(=O)Nc1ccccc1	MARV entry inh inconclusive
Nc1nccc(-c2c(-c3ccc(F)cc3)ncn2C2CCNCC2)n1	MARV entry inh inconclusive
COc1ccc(-c2ccc(-c3cc(=O)oc4cc(OC)c(OC)c(OC)c34)cc2)cc1OC	Lassa entry 17.8µM
COc1cc2c(cc1OC)[C@@H]1O[C@](c3ccsc3)(C2)Oc2c1c(=O)oc1ccc(F)cc21	none
CCC=C1C(=O)[C@]2(C(=O)c3ccccc3)C[C@H]3CCC(CCC)(C2=O)[C@@]13OC	MARV entry inh inconclusive
CCOC(=O)OC[C@H]1O[C@H](c2ccccc2)C=C[C@H]1OC(=O)OCC	none
COc1ccccc1C(=O)Nc1cccc(N2CCC(NCc3cnn(-c4ccccc4)n3)CC2)c1	Lassa entry inconclusive, MARV entry inh 11µM
CC(C)=CCN1C(=O)[C@]2(O[C@H](C)CC3=CCCC32)c2c(Br)cccc21 (stereo not given in full)	none
CCCCCC(=O)N1C[C@H](O)[C@@H](n2cc(C3CC3)nn2)C[C@H]1c1ccc(OC)cc1	none
C=CC1CC2C=CCS[P@@](=O)(O1)O2 (stereo not given in full)	none
COc1ccc(-c2oc3ccccc3c(=O)c2O)cc1OC	none
O=C(NN=C1C[C@@H](O)[C@H](O)[C@H]2[C@@H]3C(=O)N(Cc4ccc5c(c4)OCO5)C(=O)[C@@H]3CC[C@H]12)OCc1ccccc1	none (no result: Lassa entry)
c1ccc2sc(-c3cc4c(c(OC5CCOC5)c3)OCCN(Cc3cccn3-c3nccs3)C4)nc2c1 (stereo not given)	MARV entry inh 0.35µM
O=C(O)CCC(=O)c1ccc(-c2ccccc2)cc1	MARV entry inh 0.1µM!
COC(=O)C1=C(C(=O)OC)[C@@H]2Nc3ccccc3[C@@]23C[C@@H](C(=O)OC)N(C(=O)N2CCNC2=O)C3=N1	none
COC(=O)N[C@@H](c1ccccc1)[C@]1(C(C)=O)CCCC1=O	none
CC1CC[C@@]2(OC1)O[C@@H]1[C@@H](O)[C@H]3C4CC[C@H]5C[C@@H](O[C@@H]6O[C@H](CO)[C@H](O[C@@H]7O[C@H](CO)[C@@H](O)[C@H](O[C@@H]8OC[C@@H](O)[C@H](O)[C@H]8O)[C@H]7O[C@@H]7O[C@H](CO)[C@@H](O)[C@H](O[C@@H]8O[C@H](CO)[C@@H](O)[C@H](O)[C@H]8O)[C@H]7O)[C@H](O)[C@H]6O)[C@H](O)C[C@]5(C)C4CC[C@]3(C)[C@H]1[C@@H]2C (stereo not given in full)	Lassa entry 14µM, MARV entry inh 25µM
CC(C)[C@@]1(NC(=O)[C@H]2CC3c4cccc5[nH]cc(c45)C[C@H]3N(C)C2)O[C@@]2(O)C3CCCN3C(=O)[C@@H](Cc3ccccc3)N2C1=O (stereo not given in full)	MARV entry inh 8.9µM
COC[C@@H](O)[C@H]1OCc2cccc(OC)c2[C@H]1C=Cc1ccccc1	none
CC(=O)Nc1ccc(NC(=S)NC(=O)c2ccc(C(C)(C)C)cc2)cc1	Lassa entry 32µM, MARV entry inh 7.1µM
COc1ccc(COc2cc(-c3cccc(OC)c3)nc3ccc(NC(=O)c4ccccc4)cc23)cc1	Lassa entry 10µM, MARV entry inh inconclusive
COc1cc2c(cc1OC)[C@@H]1O[C@](CCCCN3C(=O)c4ccccc4C3=O)(C2)OC2=C1C(=O)OC1(CCCCC1)C2	none
CCCNC(=O)N1C2=NC(C(=O)OC)=C(C(=O)OC)[C@@H]3Nc4ccccc4[C@]23C[C@H]1C(=O)OC	none
O=C(NC1CC1)c1ccc(NC(=O)C2CCC2)cc1	none
CCCC=Cc1ccc(CN2C(C)C(=O)N(Cc3cn(CCOCOC)nn3)CCS2(=O)=O)cc1 (stereo not given)	none (no result: Lassa entry)
CC(=O)c1ccc(OCc2cn(CC(=O)c3ccc(O)cc3)nn2)cc1C	none
CNCCCC1c2ccccc2C=Cc2ccccc21	Lassa entry inconclusive, MARV entry inh 7.1µM
Oc1ccc2c3c1O[C@H]1[C@@H](O)CC[C@]4(O)[C@H](C2)N(CC2CCC2)CC[C@@]314	none
CCCCC(=O)O[C@H]1CC[C@H]2[C@@H]3CCc4cc(O)ccc4[C@H]3CC[C@]12C	Lassa entry inconclusive
COC(=O)/C=C\C(=O)N[C@@H]1CC[C@@]2(O)[C@H]3Cc4ccc(O)c5c4[C@@]2(CCN3CC2CC2)[C@@H]1O5	Lassa entry inconclusive, MARV entry inh 28µM
COc1cc(C)c(NC(=O)CN(C)C)cc1Nc1nc(Nc2cccc(F)c2C(N)=O)c2cc[nH]c2n1	Lassa entry inconclusive, MARV entry inh 0.79µM
CC#CCN1c2ccccc2[C@]23CCC(=O)N(Cc4cccc(C(F)(F)F)c4)C2=NC(C(=O)OC)=C(C(=O)OC)[C@H]13	none
CCCN1CCC(Oc2cc(Nc3nc(Nc4cccc(F)c4C(N)=O)c4cc[nH]c4n3)c(OC)cc2Cl)CC1	Lassa entry inconclusive, MARV entry inh 10µM
CCC1CC2C=CCS[P@](=O)(O2)O1 (stereo not given in full)	none
CC(=O)OC1CC[C@]2(C)C(CCC3C2CC[C@]2(C)C(C4=CC(=O)OC4)C(OC(C)=O)CC32O)C1 (stereo not given in full)	Lassa entry 1.4µM, MARV entry inh 0.71µM
CCON=O	Lassa entry 10µM
C=CCOC(=O)C(C(C)=O)[C@@H](NC(=O)OC)c1cccs1 (stereo not given in full)	none
CNC(=O)c1cncc(C=Cc2c(Cl)cccc2Cl)c1	none
Nc1ccn([C@@H]2O[C@H](CO)[C@@H](OP(=O)(O)O)[C@H]2O)c(=O)n1	none
O=S1(=O)CCSCCN1Cc1cccc(Cl)c1	none (no result: Lassa entry)
CS(=O)(=O)Nc1cccc(-c2nc(N3CCNCC3)c3ccccc3n2)c1	MARV entry inh inconclusive
CN(C)CC/C=C1\c2ccccc2Sc2ccc(Cl)cc21	Lassa entry 28µM!, MARV entry inh 11µM!
NC(Cc1ccc(O)c(O)c1)C(=O)O (stereo not given)	MARV entry inh 1.6µM
CC(CCN1CCCCc2nc(C)c(C)cc21)=NO[C@@H](C)c1cn([C@H](CO)Cc2ccccc2)nn1	none
CC#CC(=O)Nc1cc2c(Nc3ccc(F)c(Cl)c3)ncnc2cn1	none
O=C(c1cccc(N2CCCC2=O)c1)N1CCC(Oc2cccc(CN3CCN(c4ccccn4)CC3)c2)CC1	Lassa entry inconclusive
CCN1CCC(CC(=O)Nc2n[nH]c3nnc(-c4cccc(F)c4F)cc23)CC1	none (no result: Lassa entry)
C=C1[C@@H]2CCN3C(=O)N[C@@H](c4ccccc4)[C@@]1(C(=O)OCC)C23 (stereo not given in full)	MARV entry inh inconclusive
c1ccc2c(c1)OC[C@@H](C1=NCCN1)O2	Lassa entry inconclusive, MARV entry inh 11µM
COC(=O)C1=C(C(=O)OC)[C@@H]2N(C)c3ccccc3[C@@]23CCC(=O)N(CC(C)C)C3=N1	none
O=C(Nc1ccc(Cl)cc1)Nc1ccc(Cl)c(Cl)c1	Lassa entry 12.6µM, MARV entry inh 14.1µM
CCCCCCCC#Cc1ccccc1C=NS(=O)c1ccc(C)cc1 (stereo not given)	none
OCCN1CCN(CCCN2c3ccccc3C=Cc3ccccc32)CC1	Lassa entry 25µM!, MARV entry inh 11µM
CC(=O)OC[C@H]1O[C@H](CCON=C(C)CCN2CCc3nc(-c4ccccc4)c(-c4ccccc4)cc3C2)C=C[C@H]1OC(C)=O	MARV entry inh inconclusive
